Screening data from PubChem BioAssay.
Pf growth 96h: P. falciparum growth inhibition at 96 hour, primary screen for plastid delayed-death inhibitors; P. falciparum luciferase reporter growth, 96 h; Potency, µM (series often up to 28.7 µM), hits mostly inhibitors; 320,000 compounds, 6.9% hits; AID 504834
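Two parasite generations (96 h, 37 C, 5% CO2) of compound exposure in infected erythrocytes (0.05% parasitemia, 2% hematocrit). Luciferase-reporter P. falciparum; decreased luminescence indicates inhibited growth, aimed at apicoplast-acting delayed death.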
SARS PLP yeast: SARS-CoV PLP inhibition in yeast; AID 485353; S. cerevisiae expressing SARS-CoV PLpro, growth rescue; 330,000 compounds, 0.19% hits; Potency, µM (doses to about 32.9 µM), actives largely listed as activators; calls by dose curve; further: nearly all actives have a fitted effect of over 55% in size
Sm TGR block: S. mansoni TGR enzyme inhibition; 360,000 compounds, 3% hits; Potency, µM (highest dose often 114 µM), most hits filed as inhibitors; purified TGR, DTNB reduction, TNB absorbance 405 nm; AID 485364; further: nearly all actives have a fitted effect of over 60% in size
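Kinetic colorimetric format: TGR-catalysed, NADPH-driven DTNB reduction monitored via TNB absorbance. Enzyme dispensed at 20 nM; compound exposure 15 min at room temperature before reaction start.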
Pf growth 48h: inhibits P. falciparum growth in the first generation, 48 h; AID 504832; P. falciparum luciferase growth in erythrocytes, 48 h; 310,000 compounds, 5.9% hits; Potency, µM (doses to about 28.7 µM), hits mostly inhibitors
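Luciferase-expressing P. falciparum in infected erythrocytes (2% hematocrit, 0.1% parasitemia final) in RPMI 1640/0.5% Albumax were exposed to compound for 48 hours at 37 C, 5% CO2; growth read as luminescence.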
Of the large screens only hits and unclear results are named; the others gave an inactive call. A selection: hits, their analogues and other compounds. The true share with any hit is near 12%. Unless noted, the call rests on the fitted dose curve; in most records, active means well fitted curve in the direction sought with a large enough effect; inconclusive means small, poorly fitted or top-dose-only effect, or another doubt; inactive means no such curve, though single readings can be large; an effect the other way counts as inactive or inconclusive.

CCCNC(=O)c1c[nH]c2ccc(S(=O)(=O)N(C)c3ccc(OCC)cc3)cc2c1=O	Pf growth 48h 12µM
CC(C)C(=O)OCC(=O)[C@@]12OC(C3CCCCC3)O[C@@H]1CC1C3CCC4=CC(=O)C=C[C@]4(C)C3[C@@H](O)C[C@@]12C (stereo partly drawn)	Pf growth 96h 0.76µM, Pf growth 48h 0.67µM (no result: SARS PLP yeast, Sm TGR block)
COc1cccc(C(=O)N2c3ncnn3C3(CCCCC3)[C@@H]3CCCC[C@@H]32)c1	none (no result: Pf growth 96h, SARS PLP yeast, Pf growth 48h)
O=C(O)CCCN1C(=O)/C(=C\c2ccco2)SC1=S	Pf growth 96h 2.94µM, Sm TGR block inconclusive
CCC(CO)Oc1cc(NCc2ccccc2F)c2ncn(C(C)C)c2c1 (stereo not drawn)	Pf growth 96h 4.7µM, Sm TGR block inconclusive, Pf growth 48h 5.2µM
CCC(=O)N1CCc2cc(S(=O)(=O)CCC(=O)NCc3ccco3)ccc21	Pf growth 96h inconclusive
Cc1ccc(OCC(O)Cn2c(=N)n(CCN3CCOCC3)c3ccccc32)cc1 (stereo not drawn)	Pf growth 48h inconclusive
O=C(NCc1ccco1)C12CN(Cc3ccccc3)CC1C(c1cccc([N+](=O)[O-])c1)=NO2 (stereo not drawn)	Pf growth 96h inconclusive, Pf growth 48h inconclusive
CCS(=O)(=O)N1CC(=O)N(c2cc(C)cc(C)c2)C(C)(C(=O)NC2CCCCC2)C1 (stereo not drawn)	none (no result: Pf growth 96h, SARS PLP yeast, Pf growth 48h)
Cc1ccc(CCNC(=O)C2CCN(S(=O)(=O)N3CCCCC3)CC2)cc1	Pf growth 96h inconclusive
Cc1[nH]c(N=Nc2ccccc2)nc1N=Nc1ccccc1	Pf growth 96h 9.3µM, Pf growth 48h 3.7µM
NC(=O)CSc1nc2ccccc2c(=O)n1Cc1ccco1	Pf growth 96h inconclusive
O=C(/C=C/c1c(Cl)cccc1Cl)n1cccn1	Sm TGR block 18µM
O=C(NCC1CCCO1)c1ccc(NC(=O)c2ccc([N+](=O)[O-])cc2)cc1 (stereo not drawn)	Pf growth 96h inconclusive, Pf growth 48h inconclusive
O=C(CN1CCN(Cc2ccccc2F)C1=O)NCc1cccnc1	Pf growth 96h inconclusive
O=c1c2c3c(sc2nc(N2CCNCC2)n1-c1cccc(Cl)c1)CCCCC3	Pf growth 96h inconclusive, Pf growth 48h inconclusive
CN(CC(=O)Nc1ccccc1Br)C(=O)CN1CCN(Cc2cccc(Cl)c2)CC1	none (no result: Pf growth 96h, Sm TGR block, Pf growth 48h)
Cc1ccc(N2C(=O)N(CC(=O)NCc3ccccc3Cl)C(=O)C2C)cc1 (stereo not drawn)	Pf growth 48h 10.4µM
CCOc1ccc2nc(N3CCCC(C(=O)Nc4ccc(Br)c(C)c4)C3)sc2c1 (stereo not drawn)	none (no result: Pf growth 96h, SARS PLP yeast, Pf growth 48h)
COc1ccc(CC(=O)Nc2nnc(C(C)(C)C)s2)cc1OC	Pf growth 96h 4.65µM (no result: Sm TGR block)
O=C(CCCC(=O)c1ccc(O)cc1)c1ccc(O)cc1	none
Cc1ccc(N2Cc3ccccc3OC(C)C2=O)cc1 (stereo not drawn)	Pf growth 96h 9.3µM (no result: Pf growth 48h)
Cc1ccc(C(=O)O)cc1NC(=S)NC(=O)c1ccc(COc2ccccc2)cc1	Sm TGR block inconclusive
O=C1CCCc2c1cc(C(=O)NCc1ccco1)c(=O)n2-c1ccccc1	Pf growth 96h inconclusive
Cc1ccc([N+](=O)[O-])cc1-c1[nH]c(-c2ccc(O)c(O)c2)nc1-c1ccccc1	none (no result: Pf growth 48h)
Cc1[nH]c2ccccc2c1C(=O)C(C)OC(=O)c1ccc(Cl)nc1 (stereo not drawn)	Pf growth 48h inconclusive
Cn1c(-c2ccc(F)cc2)cnc1NCc1cccc(F)c1	none
CCOC(=O)c1cc2oc(C(c3nnnn3C3CCCCC3)N3CCOCC3)cc2[nH]1 (stereo not drawn)	Pf growth 96h 9.3µM, Pf growth 48h 9.3µM
COc1cccc(CNC(=O)CCCn2nc(C)n3c(cc4sccc43)c2=O)c1	Pf growth 96h inconclusive
COc1ccc(C(=O)c2ccccc2O)c(O)c1	Pf growth 96h inconclusive, Pf growth 48h 4.15µM (no result: SARS PLP yeast)
CCN(CC)S(=O)(=O)c1cc(NC(=O)C(=O)c2c(-c3ccccc3)cc3ccccn23)ccc1C	Pf growth 96h 12µM (no result: Pf growth 48h)
CCNc1oc(-c2ccc(OC)cc2)nc1S(=O)(=O)c1ccc(Br)cc1	Pf growth 48h inconclusive (no result: Pf growth 96h)
Cc1ccccc1N/N=C/c1c(C)nc2ccccn12	Pf growth 96h inconclusive, Sm TGR block inconclusive, Pf growth 48h 9.28µM
COc1ccc(N(Cc2cc3ccccc3[nH]c2=O)S(=O)(=O)c2ccc(OC)cc2)cc1	Pf growth 96h inconclusive
CCC(C)c1ccc(O)c(NC(=O)c2ncn[nH]2)c1 (stereo not drawn)	Pf growth 96h 3.29µM
C=C1N[C@]2(C(=O)COC(C)=O)[C@@H](C[C@H]3[C@@H]4CCC5=CC(=O)C=C[C@]5(C)[C@H]4[C@@H](O)C[C@@]32C)O1	Pf growth 96h 9.5µM, Pf growth 48h inconclusive (no result: SARS PLP yeast, Sm TGR block)
O=C(CCNS(=O)(=O)c1ccc(F)c(F)c1)NCCN1CCOCC1	none (no result: Pf growth 96h, Sm TGR block, Pf growth 48h)
Cc1n[nH]c(C)c1CCCCOc1ccccc1F	Pf growth 96h 2.08µM
O=C(Nc1cc(S(=O)(=O)N2CCOCC2)ccc1Cl)C1CCC1	none
CCCc1nc2c([nH]1)c(=O)n(C)c(=O)n2C	none
COc1ccc(C2=Nn3c(nnc3-c3ccc(OC)cc3)SC2)cc1	Pf growth 48h 10µM (no result: Pf growth 96h)
CCOC(=O)N1CCC(=NNS(=O)(=O)c2cccc([N+](=O)[O-])c2)CC1	Sm TGR block 28µM (no result: Pf growth 96h)
CCS(=O)(=O)c1cc([N+](=O)[O-])c(Sc2ccccc2NC(C)=O)s1	Sm TGR block 2.82µM
CC(C)CNC(=S)NC(=O)c1ccc(F)cc1	SARS PLP yeast inconclusive, Sm TGR block 31.6µM
CCCOc1ccc(C(=O)N(Cc2cccs2)c2ccc(C)cc2)cc1	none (no result: Pf growth 96h, SARS PLP yeast, Pf growth 48h)
COc1cccc(CN2CCN(Cc3ccc(OC)c(OC)c3)CC2CCO)c1 (stereo not drawn)	Pf growth 96h 9.3µM
CCOC(=O)c1cnc2c(C)cccc2c1NCCc1ccc(OC)c(OC)c1	Pf growth 96h 4.15µM, Pf growth 48h inconclusive
Cn1c2c(c(=O)n(C)c1=O)C(C(F)(F)F)(C(F)(F)F)N=C(c1ccc(Cl)cc1)N2	Pf growth 96h 1.5µM, Pf growth 48h inconclusive
CCCc1nnc2n1N=C(c1ccc([N+](=O)[O-])cc1)CS2	none
COc1ccc(Nc2nc(Nc3ccc(OC)cc3)nc(-n3[nH]c(=O)c(C)c3C)n2)cc1	Pf growth 48h 2.62µM (no result: Pf growth 96h)
COc1ccc(NC(=O)CSc2oc(-c3ccc(C)cc3)nc2S(=O)(=O)c2ccc(C)cc2)c(OC)c1	Sm TGR block 50µM (no result: Pf growth 96h, SARS PLP yeast, Pf growth 48h)
COc1cc2c(cc1OC)CN(C(=O)c1ccc(Cl)c(S(=O)(=O)N3CCCC3)c1)CC2	none (no result: Pf growth 96h, Sm TGR block, Pf growth 48h)
CCOc1ccc(-c2nc(S(=O)(=O)c3ccccc3)c(NCc3cccnc3)o2)cc1	Sm TGR block inconclusive, Pf growth 48h 13µM (no result: Pf growth 96h)
OC1CCCN(C(=S)NCc2ccccc2)C1 (stereo not drawn)	Pf growth 96h 3.3µM
CCCC(=O)Nc1nc2ccc(OC)cc2s1	none
